# Results: PubChem BioAssay AID1259339 (Broad Institute, 2017)
# A number with no mark means an inactive call. Active and inactive are the calls of the source.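 How the source made its calls: active means fitted AC50 no higher than ten times the top tested dose (cut at about 90 µM in these data); inconclusive means flat curve with 30 to 70% signal loss, or bad fit; inactive means AC50 beyond ten times the top dose.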
# Test: TruHit bead signal quenchers or artefacts – biochemical, TruHit kit, artefact control, dose response (AID 1259339)
# Conditions: TruHit alphaLISA kit signal interference counterscreen; series mostly up to 80 µM; activity change, negative = signal loss: at the top concentration
SMILES,"activity change, negative = signal loss",AC50
Cc1cncc(-c2ccc(S(N)(=O)=O)cc2F)c1,-20%,–
CC1=CCC(C(=O)O)C(C(=O)NC2CCCCC2)C1 (configuration not stated),47.5%,–
COc1ccc(S(=O)(=O)N2CCN(C(=O)c3cc4c(s3)CCC4)CC2)cc1,–,> 160 µM
Cc1ccccc1C(=O)Nc1cnc(N2CCC(C(N)=O)(N3CCCCC3)CC2)c(C(=O)O)c1,-4.19%,–
O=C1CC2(CCN(C(=O)Nc3ccccc3)CC2)CN1Cc1ccc(Cl)cc1,44.8% [at 38 µM],–
COc1ccc(NC(=O)CN(C)C(=O)c2cc(-c3ccco3)nc3ccccc23)cc1,–,36.6 µM (active)
COc1ccc(-c2ccc(CCC(=O)O)o2)cc1,-15.3%,–
O=C(CCN1CCOCC1)c1ccc2c(c1)OCCO2,12.9%,–
NC(=O)C1(N2CCCCC2)CCN(c2ncc(NC(=O)c3ccccc3)cc2C(=O)O)CC1,-2.77%,–
NC(=O)C1(N2CCCCC2)CCN(c2ncc(NC(=O)c3ccc(Cl)cc3)cc2C(=O)O)CC1,–,81.9 µM (active)
CCOC(=O)C1CCN(C(=O)CN(Cc2ccccc2)S(C)(=O)=O)CC1,25.4%,–
O=C(NCCCN1CCOCC1)c1cc(-c2ccco2)nc2ccccc12,–,27.5 µM (active)
COCC(=O)N1CCCC2(CCN(CCN3CCCC3)C2=O)C1 (configuration not stated),-7.83%,–
O=C(Nc1nccs1)c1cc(-c2ccccn2)nc2c(Cl)cccc12,–,2.07 µM (active)
O=C1C=C(c2ccccc2)Nc2ccccc2N1,4.78%,–
CCc1ccc(Nc2nc(C(=O)NCc3ccc(N(C)C)cc3)nc3ccccc23)cc1,-32.2%,–
Cc1ccc2cc(CN(Cc3ccco3)S(C)(=O)=O)c(=O)[nH]c2c1,-3.12%,–
